Among all 10,000 compounds or so, about 20 (0.2%) were called active.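 The calls were made as follows: active = a compound raising TNF-alpha-driven VCAM-1 surface staining, with its hit status upheld on visual or statistical review; inactive = the rest, including hits rejected on review.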 The full list was thinned out, with actives kept by preference.

This assay in a line: boosters of cytokine-driven VCAM-1 levels – cell-based, plate reader, pooled HUVEC, TNFa stimulus (AID 455).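 As to augmentation: 0% = TNFa plus DMSO wells and 100% = a visually confirmed top hit.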 As to conditions: HUVEC TNFa-induced VCAM-1 immunofluorescence; active compounds read high,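 tested at 5 µM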.
With `COc1ccccc1/C=C1/C(=N/O)C2CCN1CC2`, the augmentation was 81.5% (active).
With `O=C(CCCOc1ccc(Cl)cc1Cl)N1CCC2(CC1)OCCO2` the entry was “inactive”; with `O=C(Cn1ncc2c3ccccc3n(Cc3ccc(F)cc3)c2c1=O)N1CCC2(CC1)OCCO2`, “inactive”; with `COc1ccc(C2SCC(=O)Nc3c2c(=O)[nH]n3C2CCCCCC2)cc1OC` (stereo not given), “inactive”.
Next, `Cc1cccc(N2CCc3c2nc2ccccc2c3N)c1`: “inactive”.

The values are drawn from PubChem BioAssay AID455 (Sanford-Burnham Center for Chemical Genomics, 2006).
